Screening data (PubChem)
BAZ2B inh: qHTS Assay for Inhibitors of BAZ2B | Bromodomain adjacent to zinc finger domain protein 2B (Homo sapiens), Q9UIF8 | AlphaScreen BAZ2B-H3K14Ac peptide displacement | Potency, µM (top dose mostly 114 µM), for the others: top-dose activity change, negative = inhibition, hits mostly inhibitors | 4.4% of 360,000 active; also: % is scaled to controls: 0 for no effect and ±100 for the full control effect; nearly all actives have a fitted effect of over 60% in size
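BAZ2B 50 nM plus b-H3(5-23)K14Ac 50 nM, PBS pH 7.4/0.01% Tween-20, 30 min RT; compound added (max 110 uM), 30 min RT; streptavidin donor/Ni-chelate acceptor beads 10 ug/mL final, 20 min dark; AlphaScreen read.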
HP1b chromo inh: HTS for Inhibitors of HP1-beta Chromodomain Interactions with Methylated Histone Tails. Chromobox protein homolog 1 (Homo sapiens), P83916. AlphaScreen HP1-beta / biotin-H3K9me3 peptide binding. Potency, µM (highest dose often 114 µM), for inactives: at the highest dose activity change, negative = inhibition, usual class: inhibitors. 0.56% of 390,000 active; also: nearly all actives have a fitted effect of over 70% in size
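Compound inhibition of the preformed complex between 50 nM HP1-beta and 50 nM biotinylated H3K9me3 peptide was read by AlphaScreen. Buffer was PBS pH 7.4 with 0.01% Tween-20. Incubations ran 30 min at room temperature, with 10 ug/mL donor/acceptor beads.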
JMJD2A Tudor inh: qHTS Assay for Inhibitors of JMJD2A-Tudor Domain. AlphaScreen JMJD2A-Tudor / H3K4me3 peptide binding. Potency, µM (top dose mostly 114 µM), without a hit: at the highest dose activity change, negative = inhibition, usual class: inhibitors. 4.4% of 390,000 active. AID 504339, 2011; also: % is scaled to controls: 0 for no effect and ±100 for the full control effect; nearly all actives have a fitted effect of over 50% in size
L3MBTL1 inh: qHTS Assay for the Inhibitors of L3MBTL1 | Potency, µM (highest dose often 57.1 µM), for inactives: at the top dose activity, negative = inhibition, most hits filed as inhibitors | 0.66% of 230,000 active | Lethal(3)malignant brain tumor-like protein 1 (Homo sapiens), Q9Y468 | AID 485360, 2010 | AlphaScreen L3MBTL1–H3K9me1 peptide binding; also: % is scaled to controls: 0 for no effect and ±100 for the full control effect; nearly all actives have a fitted effect of over 60% in size
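L3MBTL1 50 nM + b-AHA-H3(1-15)K9me1 75 nM, 30 min RT; compound added, 30 min RT; streptavidin donor/Ni-chelate acceptor beads 10 ug/mL each final, 30 min RT dark; AlphaScreen read.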
Sfp inh: qHTS Assay for Inhibitors of Bacillus subtilis Sfp phosphopantetheinyl transferase (PPTase) | 4'-phosphopantetheinyl transferase ffp (Bacillus subtilis), Q9F4F7 | Potency, µM, without a hit: largest response in the series, negative = inhibition, actives largely listed as inhibitors | 3.5% of 310,000 active | Biochemical Sfp PPTase activity, qHTS;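 also: the enzyme is Sfp with the accession as filed and its product quenches rhodamine fluorescence; 0% = enzyme reaction without inhibitor and -100% = no enzyme wells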
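With Hepes-Na pH 7.6 buffer containing 10 mM MgCl2, Sfp (15 nM) modified BHQ-2-YbbR (12.5 uM) using rhodamine-CoA (5 uM). Two reads 30 minutes apart at 525/598 nm yielded each well's rate.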
G9a inh: qHTS Assay for Inhibitors of Histone Lysine Methyltransferase G9a; Histone-lysine N-methyltransferase EHMT2 (Homo sapiens), Q96KQ7; G9a H3K9 monomethylation, AlphaScreen, 2 h; Potency, µM (highest dose often 102 µM), inactives show top-dose activity, negative = inhibition, actives largely listed as inhibitors; 8.8% of 350,000 active; also: % is scaled to controls: 0 for no effect and ±100 for the full control effect; nearly all actives have a fitted effect of over 75% in size
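Quantitative HTS format: methyltransferase activity on a biotin-tagged H3K9 peptide is measured by AlphaScreen, using a rabbit anti-monomethyl-H3K9 antibody with streptavidin donor and anti-IgG acceptor beads. Final levels are 20 nM enzyme, 500 nM peptide, 20 uM SAM; 2 h RT.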
* = called active by the depositor; ? = inconclusive; . = no result shown; [ ] = remark or other dose. Sampled rows, rich in hits. Any-hit rate of the full collection: about 12%. Calls follow the shape of the dose curve; as a rule, active = well fitted curve in the direction sought with a large enough effect; inconclusive = small, poorly fitted or top-dose-only effect, or another doubt; inactive = no such curve, though single readings can be large; an effect the other way counts as inactive or inconclusive. Potency is read from the fitted curve at half-maximal effect.

SMILES	BAZ2B inh	HP1b chromo inh	JMJD2A Tudor inh	L3MBTL1 inh	Sfp inh	G9a inh
CCc1ccc(NC(=O)CSc2nc3ncccc3[nH]2)cc1	2%	36%	1%	.	.	-4%[59 µM]
O=C(CN1C(=O)/C(=C/c2cccc(Cl)c2)SC1=S)NC1C=CS(=O)(=O)C1 (stereo not given)	-27%	2%	-19%	.	-27%	-8%
Clc1cccc(CN2CCSCC2)c1Cl	?	?	3.5µM*	-5%	-32%	3.5µM*
O=C(c1cccc(-n2cccc2)c1)N1CCN(S(=O)(=O)c2c(F)cccc2F)CC1	2%	?	35µM*	.	12%	67%
N#C/C(=N/Nc1ccc(OC(F)(F)F)cc1)C(N)=S	35µM*	-19%	?	-27%	?	.
Cc1c(NC(=S)N/N=C/c2cc([N+](=O)[O-])ccc2O)c(=O)n(-c2ccccc2)n1C	5.6µM*	26%	28µM*	32µM*	-19%	56µM*
Cc1ccc(CCNC(=O)c2ccc(CS(=O)(=O)c3ccc(Br)cc3)o2)cc1	-9%	8%	2%	.	.	-8%[59 µM]
CC(C)OC(=O)C[C@H](NC(=O)OC(C)(C)C)c1ccccc1	.	.	.	.	-2%	.
CCCCCOc1ccc(Cl)cc1CN1CCOCC1	11%	80%	16%	.	6%	-7%
CCC(CO)Oc1cc(NCc2cccnc2)c2ncn(C(C)C)c2c1 (stereo not given)	.	10%	79µM*	-2%	.	.
Cc1ccc(S(=O)(=O)c2cn(C)c3cc(N4CCCCCC4)c(F)cc3c2=O)cc1	-6%	34%	-4%	.	.	-1%[59 µM]
COc1cc(CN(C(=O)COc2ccc(Cl)cc2)c2ccccn2)cc(OC)c1OC	-6%	43%	-9%	.	.	-26%[59 µM]
CCC(=O)N1N=C(c2ccc(NS(=O)(=O)c3ccc(C)cc3)cc2)CC1c1ccco1 (stereo not given)	.	23%	-29%	?	.	.
CCC(C)Nc1nc(N)c([N+](=O)[O-])c(Nc2ccccc2OC)n1 (stereo not given)	?	?	?	-2%	-4%	45µM*
CC(C)(C)OC(=O)[C@H]1[C@H](c2ccc([N+](=O)[O-])cc2)C2(C(=O)c3ccccc3C2=O)C2c3ccccc3C=NN21 (stereo not given in full)	40µM*	-32%	?	-20%	-15%	14µM*
O=C(CSc1ccc2nnc(-c3cccs3)n2n1)N1CCCC1	?	47%	-3%	?	-21%	18µM*
CCCCN(C(=O)CSc1nnc(-c2ccc(Cl)cc2)o1)c1c(N)n(CC(C)C)c(=O)[nH]c1=O	0%	6%	-12%	36%	.	1µM*
COCC(=O)NC(c1ccccc1)c1ccccc1	2%	58%	-1%	2%	11%	23%[59 µM]
COc1cc(/C=N/N2CCN(Cc3ccc(C)cc3)CC2)cc(OC)c1O	56µM*	?	40µM*	-10%	-83%	.
O=C(O)C1CSC(c2coc3ccccc3c2=O)N1 (stereo not given)	50µM*	?	25µM*	-7%	45µM*	?
COC(=O)c1c(NC(=O)c2cc3ccccc3c(=O)o2)sc2c1CCCC2	-1%	39%	2%	.	.	9%[59 µM]
O=S(=O)(N1CCCCC1)N1CCN(CC(O)COc2ccc3cc(Br)ccc3c2)CC1 (stereo not given)	5%	12%	-18%	.	2%	6%[12.7 µM]
COc1ccc(C2CC(=O)N(CC(=O)Nc3ccc(C)c(Cl)c3)c3ccccc3S2)cc1OC (stereo not given)	-13%	-1%	-27%	.	.	?
Clc1ccc(N2CCN(Cc3ccc(Br)o3)CC2)cc1	50µM*	?	20µM*	1%	-10%	13µM*
C=CCN1C(=O)/C(=c2\sc3nc(=O)c(Cc4ccccc4)nn3c2=O)c2ccccc21	?	?	56µM*	-13%	13µM*	.
SMILES	BAZ2B inh	HP1b chromo inh	JMJD2A Tudor inh	L3MBTL1 inh	Sfp inh	G9a inh
COC(=O)/C(=N/Nc1ccccc1)N1CCCc2ccccc21	-37%	1%	?	0%	1%	45µM*
COc1ccccc1N1CCN(/N=C/c2ccc(Cl)c([N+](=O)[O-])c2)CC1	18µM*	?	?	.	-14%	.
O=C(NC1CCCCCC1)c1c2c(nc3ccccc13)CCN(Cc1ccccc1)C2	-5%	28%	-10%	4%	4%	1.4µM*
Cc1cc(N2CCCC2)ccc1NC(=O)COc1ccccc1	-36%	-7%	?	-9%	.	7.1µM*
CC(C)C(=O)Nc1cccc(N2CCN(CCCN3C(=O)C4CCCCN4C3=O)CC2)c1 (stereo not given)	.	18%	79µM*	.	.	.
CN1C2C=C3C(C#N)=C(N)C(C#N)(C#N)[C@H](c4c(F)cccc4F)[C@H]3C1CC2 (stereo not given in full)	?	30%	-22%	4%	9%	50µM*
Cc1ccc2cc(C(=O)O)c(C)nc2c1	?	33%	-7%	4%	-21%	50µM*
CCC(C)NCCCCOc1cc(C)cc(C(C)C)c1 (stereo not given)	?	?	8.9µM*	9%	-39%	11µM*
C=C(C(=O)OCC)C(=O)c1ccccc1	.	.	.	.	-6%	.
COc1cccc(NS(=O)(=O)c2ccc3c(c2)CCC(=O)N3)c1	.	.	-3%	.	.	.
